Holding throughout (test): NCI-60 one-dose screen, 48 h (100 = growth as untreated, 0 = no growth, -100 = all killed)
The subject of test [1] is SK-MEL-2 melanoma. As to conditions: 10 µM unless noted.
Test [2] relates to EKVX NSCLC. The following applies: 10 µM unless noted.
The subject of test [3] is SN12C renal. The following applies: 10 µM unless noted.
Test [4] relates to UO-31 renal. As to conditions: 10 µM unless noted.
The subject of test [5] is TK-10 renal. The following applies: 10 µM unless noted.
Test [6] has as its system ACHN renal. The following applies: 10 µM unless noted.
Test [7] deals with CAKI-1 renal. As to conditions: 10 µM unless noted.
Test [8] has as its system A498 renal. The following applies: 10 µM.
The test system of test [9] is HL-60(TB) leukemia. As to conditions: 10 µM unless noted.
Test [10] has as its system CCRF-CEM leukemia. As to conditions: 10 µM unless noted.
In test [11] the test system is MOLT-4 leukemia. The following applies: 10 µM unless noted.
Test [12] deals with SR leukemia. As to conditions: 10 µM unless noted.
For test [13], the system named is RPMI-8226 leukemia. The following applies: 10 µM unless noted.
In test [14] the test system is OVCAR-8 ovarian. As to conditions: 10 µM unless noted.
Test [15] relates to OVCAR-5 ovarian. The following applies: 10 µM unless noted.
In test [16] the test system is OVCAR-4 ovarian. As to conditions: 10 µM unless noted.
Test [17] has as its system SK-OV-3 ovarian. As to conditions: 10 µM unless noted.
In test [18] the test system is IGROV1 ovarian. As to conditions: 10 µM unless noted.
In test [19] the test system is OVCAR-3 ovarian. As to conditions: 10 µM unless noted.
Test [20] concerns HS 578T breast. The following applies: 10 µM unless noted.

This is part of a sample that, as a whole, favours compounds with a hit. Of some 83,000 tested, about 20% had one in any assay.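 Cells were grown in 96-well plates and exposed to the test compound at a single concentration for 48 hours; results are reported as percent growth, with values below 10 considered active.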 Unmarked numbers belong to inactive results. Activity calls are given as the source filed them.

For the compound `CC[C@]12C=CCN3CC[C@]4(C(=C(C(=O)OC)C1)Nc1cc(OC)c(OC(C)=O)cc14)[C@@H]32`, the growth is 41.5% in test [1]; 55.6% in test [2]; 8.6% (active) in test [3]; 28.6% in [4]; 21.4% in test [5]; 21.4% in test [6]. Further, the growth in test [7] is 21%; in test [8] it was -7.74% (active); in test [9] it was -8.44% (active); in test [10] it was 0.65% (active); in [11], 9.7% (active); in test [12] it was 7.64% (active). In addition, the growth in test [13] is 7.27% (active); in test [14], 5.97% (active); in test [15], 43%; in test [16] it was 38.6%; in test [17], 2.29% (active); in test [18], 26.3%. In addition, the growth in [19] was 14.1%; in test [20], 46.7%.
As to `CCn1c2ccccc2c2cc(C(=O)c3cccc4c3CCCN4)ccc21`, the growth in test [1] was 99.5%; in test [2] it was 99.3%; in test [3] it was 93.7%; in test [4], 94.1%; in test [5] it was 107%; in test [6], 102%. For the same compound, the growth in [7] was 99.3%; in test [8] it was 112%; in test [9] it was 110%; in test [10], 120%; in [11], 104%; in test [12], 95.3%. Moreover, the growth in test [13] is 112%; in test [15] it was 99%; in test [16] it was 101%; in test [17], 106%; in test [18], 110%; in test [19], 103%. In test [20], the growth is 92.1%.
Regarding `Nc1ccc2c(c1)oc1ccccc12`, the growth in test [1] is 102%; in [2] it was 83.5%; in test [3] it was 94.6%; in [4] it was 69.3%; in test [5], 135%; in test [6], 102%. Besides, the growth was 82.5% in test [7]; 103% in [8]; 78.3% in test [9]; 55.6% in test [10]; 85% in test [11]; 91% in [12]. In addition, the growth in [13] is 79.3%; in test [14], 107%; in test [15], 98.3%; in [16] it was 103%; in test [17], 115%; in test [18] it was 110%. Moreover, the growth in test [19] was 103%; in test [20] it was 104%.
For `CC12CCC3C(CCC4=CC(=O)CCC43CF)C1CCC2=O` (centres undefined), the growth in [1] was 97.2%; in [2], 94.8%; in [3] it was 113%; in test [4] it was 87.8%; in test [5] it was 115%; in test [6], 120%. Moreover, the growth was 111% in test [7]; 111% in test [8]; 113% in test [9]; 88.2% in test [10]; 106% in test [11]; 119% in [12]. For the same compound, the growth in [14] was 94.3%; in test [15], 118%; in test [16], 98.8%; in test [17], 120%; in test [18], 62.4%; in [19] it was 119%.
For `Clc1cccc(NCOOC2(OOCNc3cccc(Cl)c3)CCCCC2)c1`, the growth was 80.8% in test [1]; 55.1% in test [2]; 91.9% in test [3]; -73.7% (active) in [4]; 86.3% in test [5]; 38.8% in [6]. Further, the growth in test [7] was 12.3%; in test [8], 61%; in [9], 39.1%; in test [10], 36.7%; in test [11], 72.4%; in test [12] it was -41.4% (active). The growth in [13] was 53.1%; in [14], 30.3%; in test [15] it was 82.5%; in test [16], 107%; in test [17], 94.7%; in test [19] it was 79.7%. Further, in test [20], the growth is 98.4%.
With `C[C@@H]1CCC2[C@@H](C)[C@H](OC(=O)CCC(=O)NCCNC(=O)Cc3cc(=O)oc4cc(N(C)C)ccc34)O[C@@H]3O[C@]4(C)CC[C@@H]1C23OO4` (some centres undefined), the growth in test [1] was 40.7%; in [2], 35.3%; in test [3], 32.2%; in test [4], 13%; in [5], 20%; in test [6] it was 40.3%. Also, the growth was 44.1% in test [7]; 64.9% in [8]; -38.8% (active) in [9]; 23% in test [10]; 31.3% in [11]; -16.8% (active) in test [12]. Besides, the growth in test [13] was 15.1%; in test [14] it was 23.8%; in test [15], 49%; in test [16], 49.1%; in [17], 92.3%; in test [18] it was 55%. Besides, the growth in test [19] was 37.7%; in test [20], 49.5%.
Take `O=C1NC(=O)C(=Cc2cn(C(=O)c3ccccc3)c3ccccc23)C(=O)N1`: the growth is 96.5% in test [1]; 97.5% in [2]; 91.9% in test [3]; 64.2% in [4]; 138% in [5]; 93.5% in test [6]. The growth in test [7] is 92.8%; in test [8], 115%; in test [9], 108%; in [10], 104%; in [11], 88.3%; in [12], 90.5%. The growth was 114% in [13]; 92.3% in test [14]; 94.7% in test [15]; 92.1% in test [16]; 91.5% in test [17]; 108% in [19]. The growth in [20] is 103%.
As for `O=C1C2CC=CCC2C(=O)N1SC(Cl)(Cl)Cl` (centres undefined), the growth is 122% in test [1]; 121% in test [2]; 97.4% in test [3]; 4.07% (active) in test [4]; 115% in test [5]; 72.3% in [6]. Besides, the growth was 72.8% in [7]; 139% in test [8]; 46.2% in [9]; 21.6% in test [10]; 36.3% in test [11]; 41.5% in test [12]. In addition, the growth in test [13] was 33.1%; in test [14], 102%; in test [15] it was 111%; in [16], 99.9%; in test [18] it was 31.7%; in test [19], 76.8%. For the same compound, in [20], the growth is 160%.

For the origin of these results see PubChem BioAssay (NCI).
